Only some compounds are listed: those with a hit (about 2.6% of all), similar ones and a draw of the others.
TROY NFkB inh: inhibitors of TROY-driven NF-kB signaling, primary screen, Q293 LMP1-TROYcd cells, NF-kB luciferase, uHTS | Q293 LMP1-TROYcd NF-kB luciferase reporter, 4 h | inhibition, % at 10 µM | actives 0.98% (n = 360,000);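 active = compounds whose plate-normalised and pattern-corrected inhibition of the luciferase reporter signal at the single screening dose is 50% or more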
EWS-Fli block: EWS/Fli-driven NR0B1 reporter inhibitors, primary screen, A673 cells, NR0B1 luciferase, luminescence, MLPCN library; viability-normalised; inhibition, % at 12.6 µM; actives 0.67% (n = 350,000); AID 651661, 2012;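 active = mean inhibition of at least 50% after viability correction, with every replicate also passing that limit; inconclusive = mean reaches 50% but only one of two replicates passes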;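 also: firefly luciferase signal divided by Alamar Blue viability fluorescence both relative to DMSO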
LGR2 antag: inhibitors of bursicon-induced LGR2 CRE-luciferase signal, primary screen, cell-based, HEK293, CRE-luciferase reporter, bursicon stimulation. bursicon-stimulated, 4 h. inhibition, % at 9.99 µM. actives 0.35% (n = 380,000);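 active = drop in luminescence signal, shown as inhibition above about 50% in the replicate tests, limit read from the data, passing the limit was not always enough; inconclusive = probably only some replicates passing the limit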;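 also: agonist challenge used bursicon conditioned medium at about half maximal strength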
LMP1 NFkB inh: EBV LMP1-driven NF-kappaB luciferase reporter inhibitors, primary screen, cell-based, luminescence, single point | actives 0.69% (n = 350,000) | LMP1-induced NF-kappaB luciferase reporter cells | inhibition, % at 12.5 µM; in the data active = inhibition above about 41%; inconclusive = no clear call, values can overlap the other calls
TWEAK-Fn14 inh: inhibitors of TWEAK-Fn14 signaling, primary screen, luciferase reporter cells, uHTS; inhibition, % at 10 µM; TWEAK-stimulated Fn14 reporter cells, luciferase luminescence, 8 h; AID 1159606, 2016; actives 2% (n = 360,000); in the data active = inhibition above about 50%
Of the large screens only hits and unclear results are named; the others gave an inactive call.

Cc1cccc(/C(N)=N/OC(=O)C23CC4CC(CC(C4)C2)C3)c1	TROY NFkB inh 60 (no result: LGR2 antag)
Cc1cccc(NC(=S)N/N=C/c2cccc(O)c2)c1C	EWS-Fli block 64
CCN(CC)c1ccc(/C=N/NC(=O)c2c(Cl)cnn2C)c(O)c1	LMP1 NFkB inh 52 (no result: EWS-Fli block)
COc1ccc(N(C)S(=O)(=O)c2cccc(C(=O)Nc3nc4ccccc4[nH]3)c2)cc1	none
CC(C)NC(=O)Nc1ccc2c(c1)C(=O)N([C@H](C)CO)C[C@H](C)[C@@H](CN(C)Cc1ccccc1)OCCCC[C@H](C)O2	none (no result: TROY NFkB inh, LMP1 NFkB inh, TWEAK-Fn14 inh)
CCC(=O)Nc1cc2nn(-c3ccc(OC)cc3)nc2cc1C	TROY NFkB inh 57, LGR2 antag inconclusive, TWEAK-Fn14 inh 70 (no result: EWS-Fli block)
CCCSc1nsc(NC(=O)C(c2ccccc2)c2ccccc2)n1	TROY NFkB inh 55.0 (no result: EWS-Fli block, LGR2 antag)
CN1CCN(c2ccc(-c3cccc(NC(=O)COc4ccc(Cl)cc4Cl)c3)nn2)CC1	TROY NFkB inh 74, TWEAK-Fn14 inh 63
Oc1ccccc1-c1cc(C(F)(F)C(F)F)nc(-c2ccccc2)n1	none (no result: EWS-Fli block)
CO[C@H]1CN(C)C(=O)c2ccc(NC(=O)c3cccc(F)c3)cc2OC[C@@H](C)NC[C@H]1C	none (no result: TROY NFkB inh, LMP1 NFkB inh, TWEAK-Fn14 inh)
COc1ccc(S(=O)(=O)Nc2ccc3c(c2)C(=O)N([C@@H](C)CO)C[C@@H](C)[C@H](CN(C)S(=O)(=O)c2cn(C)cn2)OCCCC[C@H](C)O3)cc1	none (no result: TROY NFkB inh, LMP1 NFkB inh, TWEAK-Fn14 inh)
COc1ccc(C(=O)N2C=Cc3ccccc3C2C#N)cc1 (stereo not drawn)	none
c1ccc2c3c([nH]c2c1)C(C1CCCCC1)N(Cc1ncc[nH]1)CC3 (stereo not drawn)	LMP1 NFkB inh 73 (no result: EWS-Fli block)
CC(=O)Nc1ccc2c(c1)C(=O)N(C)[C@@H]1CC[C@@H](CC(=O)NC3CCCCC3)O[C@H]1CO2	none (no result: TROY NFkB inh, LMP1 NFkB inh, TWEAK-Fn14 inh)
COc1ccccc1N1CCN(C(=S)Nc2ccc3nc(N4CCOCC4)cc(C)c3c2)CC1	TWEAK-Fn14 inh 52 (no result: EWS-Fli block)
O=[N+]([O-])c1ccc(-c2cnc(SC(c3ccccc3)c3ccccc3)[nH]2)cc1	TROY NFkB inh 62, LGR2 antag inconclusive, TWEAK-Fn14 inh 79
CCN(CC)S(=O)(=O)c1ccc(NC(=O)C2CC(=O)N(c3ccc4c(c3)OCCO4)C2)cc1 (stereo not drawn)	TWEAK-Fn14 inh 60
O=C(O)c1ccc(Cn2cc(/C=C\[N+](=O)[O-])c3ccccc32)o1	none
Oc1ccc(/C=N/NC(=S)Nc2cccnc2)cc1O	none
COC(=O)[C@@H]1[C@@H](CO)[C@@H]2Cn3c(ccc(-c4cccc(F)c4)c3=O)[C@@H]2N1CC1CCCC1	none (no result: TROY NFkB inh, LMP1 NFkB inh, TWEAK-Fn14 inh)
CCNC(=S)NNC(=O)c1cc(-c2ccc(OCC)cc2)nc2ccccc12	EWS-Fli block 71, LGR2 antag 89, LMP1 NFkB inh 57, TWEAK-Fn14 inh 52
COc1ccc(NC(=O)c2cc(-c3cc(Cl)ccc3C)n[nH]2)cn1	none (no result: LMP1 NFkB inh)
O=C(Nc1ccccc1)C1=C[C@H](C2CCCCC2)C[C@H](OCc2ccc(CO)cc2)O1	TROY NFkB inh 66
CCOc1cc(/C=C(\CC(=O)O)c2nc3ccccc3s2)ccc1OC	TWEAK-Fn14 inh 62
COCCn1c(N)c(C(=O)NCC2CCCO2)c2nc3ccccc3nc21 (stereo not drawn)	none (no result: EWS-Fli block, LGR2 antag)
CNC(=O)/C(C#N)=C/c1cc(C)n(-c2ccc(N3CCOCC3)cc2)c1C	none
C[C@H]1CCCCO[C@H](CN(C)C(=O)Nc2cccc3ccccc23)[C@@H](C)CN([C@@H](C)CO)C(=O)c2cc(NC(=O)CCCN(C)C)ccc2O1	none (no result: TROY NFkB inh, LMP1 NFkB inh, TWEAK-Fn14 inh)
C[C@H](NC(=O)C[C@@H]1C=C[C@H](NS(=O)(=O)c2cccc(F)c2)[C@@H](CO)O1)c1ccccc1	none (no result: TROY NFkB inh, LMP1 NFkB inh, TWEAK-Fn14 inh)
COc1cccc(CNC(=O)C[C@H]2C=C[C@H](NC(=O)C3CC3)[C@@H](CO)O2)c1	none (no result: TROY NFkB inh, LMP1 NFkB inh, TWEAK-Fn14 inh)
O=C(NCCCN1CCCCCC1)c1ccc2c(c1)NC(=O)C(N1CCOCC1)S2 (stereo not drawn)	TWEAK-Fn14 inh 82 (no result: TROY NFkB inh, EWS-Fli block, LGR2 antag)
CC(=O)n1cc(N(C(=O)CCl)c2ccccc2)c2ccccc21	TWEAK-Fn14 inh 66
Cc1ccc(NS(=O)(=O)c2ccc(-c3cnc(C4CC4)o3)cc2)cc1	none
C#CCOCCOCCOCCNc1nc(N2CCN(C(=O)CCCCCCCCCCNC(=O)[C@H]([C@@H](C)CC)n3cc(CCCCCN)nn3)CC2)nc(N2CCN(C(=O)CCCCCCCCCCNC(=O)[C@@H]([C@H](C)O)n3cc(C)nn3)CC2)n1	TROY NFkB inh 67 (no result: EWS-Fli block, LGR2 antag)
CN(C)CCNC(=O)c1cccc(NS(=O)(=O)c2ccc(Cl)c(Cl)c2)c1	none
CN=c1scc(-c2ccc(F)cc2)n1/N=C/c1ccc(O)c(O)c1	TROY NFkB inh 76, LGR2 antag 75, TWEAK-Fn14 inh 88
O=C(O)c1ccc(NC(=O)C(c2ccccc2)c2ccccc2)cc1	none
CC1CCN(c2c(NCc3ccc(C(=O)N4CCc5ccccc54)cc3)c(=O)c2=O)CC1	EWS-Fli block 53 (no result: LGR2 antag)
O=S(=O)(/C=C/C=C/S(=O)(=O)c1ccccc1)c1ccccc1	EWS-Fli block 65, TWEAK-Fn14 inh 93
O=C(C#Cc1ccccc1)Nc1ccc(F)cc1	none
Cc1ccc(-c2nc(C)c(C(=O)O)s2)cc1	LGR2 antag inconclusive, TWEAK-Fn14 inh 62.8
Cc1ccccc1Nc1nc(NCc2ccco2)c2ccccc2n1	none
Cc1cc(N)c2cc(NC(=O)/C=C/c3ccccc3Cl)ccc2n1	TROY NFkB inh 81 (no result: EWS-Fli block, LGR2 antag)
O=C(/C=C1\NC2(CCCC2)Cc2ccccc21)N1CCOCC1	none (no result: EWS-Fli block, LGR2 antag)
C=CS(=O)(=O)N(Cc1ccccc1Br)[C@H](CO)Cc1ccccc1	TWEAK-Fn14 inh 50.7
O=S(=O)(c1cccc(NC(=S)N2CCN(c3ccc(F)cc3)CC2)c1)C(F)F	none
CN(C)/N=C/c1ccc(OC(=O)c2cccc([N+](=O)[O-])c2)cc1	none
O=C(N/N=C/c1ccc([N+](=O)[O-])s1)c1ccccc1	EWS-Fli block 63.5
CC(C)(C)c1ccc(/C=N/NC(=O)c2ccccn2)cc1	TROY NFkB inh 52.3, LGR2 antag 86.4, TWEAK-Fn14 inh 71.0
O=C(Nc1ccc(Cl)cc1)c1cc2c(cc1O)[nH]c1ccccc12	TROY NFkB inh 55, TWEAK-Fn14 inh 82
COc1ccc(Nc2ncnc3sc(-c4ccccc4)cc23)cc1OC	TWEAK-Fn14 inh 51 (no result: EWS-Fli block)
CCN(CC)c1ccc(C=Nc2cccc(S(=O)(=O)N3CCOCC3)c2)c(O)c1	none
CCN1C(=O)[C@@H]2[C@@H](c3ccc(-c4ccc(Cl)c(Cl)c4)cc3)N3CCC[C@@]3(C(=O)OC)[C@@H]2C1=O	LMP1 NFkB inh 75
C[C@H](CO)N1C[C@H](C)[C@H](CN(C)C(=O)Cc2ccccc2)OCCCC[C@H](C)Oc2ccc(NS(=O)(=O)c3cccs3)cc2C1=O	none (no result: TROY NFkB inh, LMP1 NFkB inh, TWEAK-Fn14 inh)
Oc1ccc(CN2CCN(c3ccccc3)CC2)c2cccnc12	none (no result: EWS-Fli block)
CCC(=O)Nc1ccc2nc(C3CC3)n(Cc3ccc(C(C)(C)C)cc3)c(=O)c2c1	TROY NFkB inh 75, TWEAK-Fn14 inh 66
CO[C@H]1CN(C)C(=O)c2ccc(NS(=O)(=O)CC(F)(F)F)cc2OC[C@@H](C)N(C(=O)c2ccc3c(c2)OCO3)C[C@@H]1C	none (no result: TROY NFkB inh, LMP1 NFkB inh, TWEAK-Fn14 inh)
Cc1cc(C(N)=O)c2ccccc2n1	none (no result: EWS-Fli block, LGR2 antag)
Nc1c(Cl)c(Cl)nc(C(=O)OCC(=O)N2CCCC2=O)c1Cl	none
Brc1ccc2c(c1)C(C1=NCCN1)c1ccccc1CS2 (stereo not drawn)	EWS-Fli block 58
